Bioassay records from PubChem.
In the library only some 12% were active in any assay of this set; here they are far more common.
Sfp inh = blocks B. subtilis Sfp PPTase activity | Q9F4F7 | 310,000 tested, 3.5% active | Potency, µM, inactives show largest response in the series, negative = inhibition, usual class: inhibitors | Biochemical Sfp PPTase activity, qHTS;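 further: the enzyme is Sfp with the accession as filed and its product quenches rhodamine fluorescence; 0% = enzyme reaction without inhibitor and -100% = no enzyme wells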
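Fluorescence-quenching assay: 15 nM Sfp-PPTase preincubated 15 min at room temperature with compound, then 5 uM rhodamine-CoA and 12.5 uM BHQ-2-labelled YbbR peptide added. Fluorescence (ex 525/em 598 nm) read at start and after 30 min; difference gives rate.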
BAZ2B inh = inhibitors of human BAZ2B bromodomain; Q9UIF8; AlphaScreen BAZ2B-H3K14Ac peptide displacement; Potency, µM (titrated, usually from 114 µM), inactives show at the top dose activity change, negative = inhibition, hits mostly inhibitors; 360,000 tested, 4.4% active; further: on the % scale 0 is the no-effect control and ±100 the full control effect; nearly all actives have a fitted effect of over 60% in size
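Inhibition is scored as reduced AlphaScreen emission. The BAZ2B/b-H3(5-23)K14Ac complex (50 nM each) in PBS pH 7.4, 0.01% Tween-20 meets compound (up to 110 uM) for 30 min at RT before bead addition.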
L3MBTL1 block = blocks human L3MBTL1; Potency, µM (highest dose often 57.1 µM), for inactives: at the highest dose activity, negative = inhibition, usual class: inhibitors; 230,000 tested, 0.66% active; AlphaScreen L3MBTL1–H3K9me1 peptide binding; further: on the % scale 0 is the no-effect control and ±100 the full control effect; nearly all actives have a fitted effect of over 60% in size
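First, the protein-peptide complex forms for 30 min at room temperature (L3MBTL1 50 nM, biotinylated H3K9me1 peptide 75 nM). Next, compounds are pin-transferred and incubated 30 min. Finally, AlphaScreen beads are added and read after 30 min.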
JMJD2A Tudor = JMJD2A Tudor domain (human) inhibition; Potency, µM (highest dose often 114 µM), inactives show at the highest dose activity change, negative = inhibition, usual class: inhibitors; AlphaScreen JMJD2A-Tudor / H3K4me3 peptide binding; O75164; 390,000 tested, 4.4% active; AID 504339; further: on the % scale 0 is the no-effect control and ±100 the full control effect; nearly all actives have a fitted effect of over 50% in size
HP1b binding inh = HP1-beta chromodomain-methylated histone interaction inhibition; AlphaScreen HP1-beta / biotin-H3K9me3 peptide binding; 390,000 tested, 0.56% active; Potency, µM (doses to about 114 µM), inactives show top-dose activity change, negative = inhibition, hits mostly inhibitors; further: nearly all actives have a fitted effect of over 70% in size
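AlphaScreen: HP1-beta (50 nM) preformed 30 min with biotin-H3(1-18)K9me3 peptide (50 nM) in PBS pH 7.4, 0.01% Tween-20. Compound added for 30 min at RT, then streptavidin donor/nickel chelate acceptor beads (10 ug/mL) for 30 min.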
G9a inh = inhibitors of human histone lysine methyltransferase G9a. AID 504332. 350,000 tested, 8.8% active. Q96KQ7. Potency, µM (titrated, usually from 102 µM), for the others: top-dose activity, negative = inhibition, hits mostly inhibitors. G9a H3K9 monomethylation, AlphaScreen, 2 h; further: on the % scale 0 is the no-effect control and ±100 the full control effect; nearly all actives have a fitted effect of over 75% in size
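Enzyme 20 nM + cpd, 15 min RT; add b-H3K9 pep 500 nM / SAM 20 uM; 2 h RT; anti-H3K9me1 Ab 0.5 ug/mL + SA donor / anti-rabbit acceptor beads 20 ug/mL each, 10 min; AlphaScreen read.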
An asterisk follows results filed as active; u = inconclusive; x = no result shown; [ ] = remark or other dose. The call rests on the fitted dose curve; in most records, active means well fitted curve in the direction sought with a large enough effect; inconclusive means small, poorly fitted or top-dose-only effect, or another doubt; inactive means no such curve, though single readings can be large; an effect the other way counts as inactive or inconclusive. Potency means the concentration at half of the fitted maximal effect.

SMILES	Sfp inh	BAZ2B inh	L3MBTL1 block	JMJD2A Tudor	HP1b binding inh	G9a inh
Cc1cccc(NC(=O)CN2C(=O)N/C(=C/c3ccc(-c4cccc(C(=O)O)c4C)o3)C2=O)c1	32µM*	u	u	-1%	34%	u
Cc1ccc(NC(=O)CN(C)C2CCCCC2)cc1Cl	-29%	u	42%	10µM*	u	x
CCOC(=O)c1sc2ccccc2c1S(=O)(=O)Nc1cc(OC)ccc1OC	x	-36%	x	-28%	30%	u
CCn1c(SCC(=O)c2c(N)n(C3CC3)c(=O)[nH]c2=O)nnc1-c1ccccc1OC	x	4%	-1%	-18%	27%	2µM*
Cc1ccc(-n2c(=O)c3ccc(C(=O)NCc4ccco4)cc3n(CC(=O)Nc3ccc(C)c(F)c3)c2=O)cc1	x	-6%	x	-15%	22%	6%[59 µM]
Cc1ccc(-c2n[nH]c(=S)n2C)cc1Cl	u	0%	-10%	3.2µM*	-32%	u
COc1cc(C2CC(=O)Oc3ccc(O)cc32)cc(OC)c1OC (configuration not stated)	50µM*	x	x	x	x	16µM*
CC(=O)Nc1ccc(C(=O)N/N=C/c2cc(Br)cc(Br)c2O)cc1	17%	0%	-12%	56µM*	u	4%
COc1ccc(/C=C2\SC(=S)N(CC(=O)OCC(=O)Nc3cc(Cl)cc(Cl)c3)C2=O)cc1	20µM*	-38%	x	u	-4%	32µM*
COc1cccc(NC(=O)/C=C/c2ccccc2[N+](=O)[O-])c1	-15%	u	-10%	-17%	-8%	u
O=C(C[n+]1ccccc1)N/N=C/c1cc(Br)ccc1O	17%	10µM*	x	22µM*	38%	0%
C[C@@H]1C(=O)O[C@@H]2C[C@]34[C@H]5C[C@@H](C(C)(C)C)[C@@]36[C@@H](OC(=O)[C@@H]6O)O[C@@]4(C(=O)O5)[C@@]12O	11%	x	x	x	x	23%[21.5 µM]
Cc1cccc(CCNC(=O)COc2cc(=O)n(C)c3ccccc23)c1	4%	1%	6%	11%	23%	8%
Cc1nc2cccnc2n1-c1cccc(C(=O)NCCc2ccc(S(N)(=O)=O)cc2)c1	x	-9%	x	11%	33%	u
O=c1c2ccccc2nc(SCc2cn3ccsc3n2)n1-c1ccccc1	-8%	u	-13%[11.4 µM]	u	2%	10µM*
CC(=O)c1ccc(NC(=O)CCCc2nc(-c3cccc(C)c3)no2)cc1	x	3%	x	-11%	39%	-28%[59 µM]
O=C(c1ccc(S(=O)(=O)N2CCC(c3nc4ccccc4s3)CC2)cc1)N1CCCCC1	x	x	x	-18%	22%	x
COc1ccc(CN(CCCN)c2ccc(Br)cn2)cc1	x	x	x	-25%	-1%	x
N#Cc1c(-c2ccccc2)cc(-c2ccccc2)nc1SCC(=O)Nc1ccc(Cl)cc1	x	12%	x	7%	43%	u
CC(C)(C)c1cc(C(=O)/C=C/c2ccc(C(=O)O)cc2)cc(C(C)(C)C)c1	-4%	x	x	x	x	x
CCOC(=O)CCc1c(C)nc(SCCCn2c(=O)[nH]c3ccccc32)c(C#N)c1C	-94%	-2%	-9%	28µM*	25%	u
COc1ccccc1C(=O)Nc1ccc(-c2nc3cc(C)cc(C)c3o2)cc1	x	40%	x	-23%	62%	31%[59 µM]
CC(C)(C)OC(=O)N1CCC(c2c(C(=O)Nc3ccc4c(c3)OCO4)cnn2-c2ccc(F)cc2F)CC1	x	u	x	u	-11%	-41%[59 µM]
Cn1cc(C=C2C(=O)CC(C)(C)CC2=O)c2ccccc21	-16%	u	-5%	u	-15%	45µM*
O=C(Nc1nc2cc3c(cc2s1)OCCO3)c1cccs1	5%	5%	15%	7%[11.4 µM]	76%	15%
SMILES	Sfp inh	BAZ2B inh	L3MBTL1 block	JMJD2A Tudor	HP1b binding inh	G9a inh
CCCSCCCNC(=O)c1ccc(Cn2c(=O)c3cccn3c3cccnc32)cc1	x	2%	x	10%	39%	10%[59 µM]
CN(C)c1ccc(NS(=O)(=O)c2cccc(Cl)c2)cc1	-7%	45µM*	-4%	32µM*	u	u
COc1cc2c(cc1OC)CN(C(=O)CCc1c[nH]c3ccccc13)[C@H](C(=O)O)C2	11%	-18%	x	-3%	34%	71µM*
COC(=O)C/C=C/C(C)C(OCc1cccc(-c2ccccc2)c1)C1CCCCC1 (configuration not stated)	-16%	x	x	x	x	x
Cc1cc(C)c2c(=O)cc(C(=O)Nc3sc4c(c3C(=O)NCc3ccco3)CCCC4)oc2c1	x	-3%	x	-7%	41%	-26%[59 µM]
O=C(Nc1nc2c(F)cc(F)cc2s1)C1CC(=O)N(Cc2ccco2)C1 (configuration not stated)	10µM*	u	u	-7%[11.4 µM]	-38%	x
CCCCCCC(=O)Nc1c2c(nc3ccccc13)N(C)CC2	10%	u	x	-3%	37%	7%[59 µM]
O=C(Nc1ccc2c(c1)OCO2)C1CCCN(c2nc3ccccc3s2)C1 (configuration not stated)	-7%	-35%	-3%	-25%	-5%	3.2µM*
COc1cccc(C(=O)NCc2ccc3c(c2)cc(C)n3C)c1	9%	u	-10%	u	0%	50µM*
CCNC(=O)NCc1cccc(Cl)c1	14%	x	x	x	x	-6%[12.7 µM]
CSc1nc(-c2ccco2)nn1S(=O)(=O)c1ccccc1	u	u	9%[11.4 µM]	x	x	20µM*
COc1ccccc1-c1noc(-c2ccc(N(C)Cc3ccccc3)c([N+](=O)[O-])c2)n1	x	-13%	x	-24%	5%	u
CCc1ncc(CN2CCCC(C(=O)Nc3cccc(-c4cccc(C)c4)c3)C2)cn1 (configuration not stated)	9%	-18%	x	79µM*	-13%	-4%
Cc1ccc(OCC(=O)Nc2c(C(=O)c3ccc(Cl)cc3)oc3ccccc23)cc1C	x	3%	x	-1%	40%	-38%[59 µM]
Cc1cc(C)c2nc(NNC(=O)c3ccc(S(=O)(=O)N4CC(C)CC(C)C4)cc3)sc2c1 (configuration not stated)	u	10µM*	u	16µM*	-12%	28µM*
C#CCOCCOCCOCCNc1nc(N2CCN(C(=O)[C@H](CCCCN)n3cc(CN)nn3)CC2)nc(N2CCN(C(=O)[C@H](CCCCN)n3cc(CN)nn3)CC2)n1	x	x	9%	79µM*	29%	x
N#Cc1cccc(-c2ccc3ncnc(NCc4cccnc4)c3c2)c1	-12%	x	x	x	x	x
Cc1cccc(C(=O)Nc2ccc3nc(SCC(=O)N4CCCC4)sc3c2)c1	x	-7%	x	-13%	30%	-4%[59 µM]
CCC/C=C(\CCC)C(NS(=O)(=O)c1ccc(C(F)(F)F)cc1)c1ccc(-c2ccccc2)cc1 (configuration not stated)	28%	x	x	x	x	x
